The campaign covered roughly 16,000 compounds. About 4,000 (25%) were called active. Not shown: some 26% with an inconclusive outcome. Only a sample is shown. A number with no mark means an inactive call. Calls follow the shape of the dose curve; as a rule, active = well fitted curve in the direction sought with a large enough effect; inconclusive = small, poorly fitted or top-dose-only effect, or effect the other way; inactive = no such curve, though single readings can be large or run the other way.

What is called AC50 is the midpoint of the concentration-response curve, whichever way the signal moves.
% is scaled to controls: 0 for no effect and ±100 for the full control effect.

For this test, the target named is Cytochrome P450 2C9 (Homo sapiens) (UniProt P11712). Put plainly: Cytochrome panel assay with activity outcomes. To be noted: recombinant CYP, pro-luciferin dealkylation, luminescence, p450-cyp2c9; series mostly up to 57.1 µM.
Chain of Cytochrome P450 2C9 (Homo sapiens) (P11712 whole entry, looked up): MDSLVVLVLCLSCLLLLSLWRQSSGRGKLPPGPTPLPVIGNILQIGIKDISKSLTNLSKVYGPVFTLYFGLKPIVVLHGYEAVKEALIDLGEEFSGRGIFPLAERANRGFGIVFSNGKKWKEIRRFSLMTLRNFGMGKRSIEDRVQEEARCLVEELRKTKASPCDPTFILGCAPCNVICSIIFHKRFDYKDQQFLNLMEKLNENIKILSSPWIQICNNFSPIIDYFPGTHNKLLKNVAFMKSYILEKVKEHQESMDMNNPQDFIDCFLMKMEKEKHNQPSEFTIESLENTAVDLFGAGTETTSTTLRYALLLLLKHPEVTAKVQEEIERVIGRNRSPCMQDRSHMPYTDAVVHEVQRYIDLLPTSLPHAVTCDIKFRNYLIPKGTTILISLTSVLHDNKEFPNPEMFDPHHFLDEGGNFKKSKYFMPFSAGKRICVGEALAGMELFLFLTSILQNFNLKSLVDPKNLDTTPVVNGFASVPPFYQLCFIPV
On to `N[C@@H](Cc1nn[nH]n1)C(=O)O`, for which the activity, negative = inhibition was -8.85% [at 11.4 µM].

As to `Cc1ccc(Nc2nc(-c3sc(NC(=O)c4ccc([N+](=O)[O-])cc4)nc3C)cs2)cc1`, the AC50 entry was “inactive”. The same measure, in the same setting: under `NCC[C@H](O)C(=O)N[C@H]1C[C@@H](N)[C@@H](O[C@H]2O[C@@H](CN)[C@@H](O)[C@@H](O)[C@@H]2O)[C@@H](O)[C@@H]1O[C@H]1O[C@@H](CO)[C@@H](O)[C@@H](N)[C@@H]1O` stands “inactive”. Consider `CC(C)=CCC/C(C)=C/CO/N=C1/C[C@@H](O)[C@@H](O)[C@@H]2[C@@H]3C(=O)N(C[C@@H]4CCCO4)C(=O)[C@H]3CC[C@H]12`, for which the activity, negative = inhibition is 4.47% [at 11.4 µM]. On to `C[C@@](N)(Cc1c[nH]c2ccccc12)C(=O)O`, for which the activity, negative = inhibition was -9.29% [at 11.4 µM]. Consider `COc1ccc2[nH]cc(CCNc3ncncc3-c3ccccc3Cl)c2c1`, for which the concentration at half-maximal activity (AC50) is 0.2 µM (active).

For `COc1ccc(NC(=O)N2CC3(CCN(C(=O)c4c(C)noc4C)CC3)C2)cc1`, the AC50 result was “inactive”.

Regarding `CCN(CC)CCc1nc(-c2ccccc2)no1`, the AC50 result was “inactive”. With `CN(C)c1ccc(-c2nc(NC3CCNCC3)c3ccccc3n2)cc1`, the activity, negative = inhibition is 12.7% [at 2.29 µM]. Same read-out and setting: under `Nc1ncnc2c1ncn2[C@H]1O[C@@H](C(=O)O)[C@@H](O)[C@H]1O` stands 20% [at 11.4 µM].

Turning to `Cc1nc2cnc(N(C)C)nc2n(CCc2ccccc2)c1=O`, the AC50 was 12.6 µM (active). Regarding `CN(C)CCN(Cc1cccs1)c1ccccn1`, the AC50 result was “inactive”.

As to `COc1cc(O)oc1C=Nc1ccc(Cl)cc1`, the AC50 was 22.4 µM (active). Still for that read-out and setting: under `COc1ccc(C(=O)NCC(=O)OCc2cccc(Br)c2)cc1` stands “inactive”; under `COc1ccc(CNn2c(C)nc3ccccc3c2=O)cc1`, 5.62 µM (active); under `CCN1CCc2nc(N)oc2CC1`, “inactive”. On the same count and under the same terms, to `O=[N+]([O-])c1cc(F)c(N2CCOCC2)cc1N1CCCCC1` belongs 7.08 µM (active).

With `O=P(O)(CCP(=O)(O)c1ccccc1)c1ccccc1`, the activity, negative = inhibition was 2.87% [at 11.4 µM]. On to `O=C(Nc1cccc(F)c1)N1CC[C@@]2(CCCNC2)C1`, for which the AC50 result was “inactive”.

Take `C#CCOCCCC(=O)O`: the activity, negative = inhibition is 14.4% [at 11.4 µM]. Take `COc1ccc(-c2cnnn2-c2ccc(NC(=O)c3ccco3)cc2)cc1OC`: the half-maximal activity concentration (AC50) was 2.24 µM (active). Consider `c1csc(CNc2nc(-c3ccoc3)nc3ccccc23)c1`, for which the activity, negative = inhibition is -11.2% [at 2.29 µM].

In the case of `COC(=O)C/C=C\[C@@H](C)[C@@H](/C=N\OC[C@@H](O)COCc1ccco1)NS(=O)(=O)c1ccc(C)cc1`, the activity, negative = inhibition is -14.9% [at 11.4 µM]. In the case of `CC(C)(C[C@@]1(C)NC(=O)NC1=O)OCc1ccccc1`, the activity, negative = inhibition is 9.56% [at 11.4 µM].

For `CCC(C)(C(=O)NC1CCCC1)N(CC1CCCO1)C(=O)c1ccc2c(c1)OCO2` (configuration not stated), the AC50 entry was “inactive”.

For the compound `O=C(Nc1cccc(F)c1)/C(=C\c1ccco1)NC(=O)c1cccs1`, the AC50 was 31.6 µM (active).

With `CCN(CC)C(=O)CSc1nnc(-c2ccco2)n1N`, the AC50 result is “inactive”. Still for that read-out and setting: to `COc1ccc2c(=O)c(-c3ccccc3C)c(C)oc2c1` belongs 17.8 µM (active).

In the case of `COC(=O)[C@@H]1CC[C@H](C)[C@@H](c2ccc(C)cc2)N1C(=O)c1ccc(/C=N\OC[C@@H](C)[C@H](OCc2ccccc2)C(C)C)cc1`, the activity, negative = inhibition is -24.2% [at 11.4 µM]. Take `COc1c(/C=N/Nc2nc(N3CCCCC3)nc(N3CCCCC3)n2)cccc1[N+](=O)[O-]`: the AC50 entry was “inactive”. Still for that read-out and setting: under `CCc1cccc2nc3c(c([Si](C)(C)C)c12)Cn1c-3cccc1=O` stands 20 µM (active); under `Cc1cc(NC(=O)CCCC(=O)OCC(F)(F)C(F)F)cc(C)c1C(=O)O`, “inactive”. Consider `Nc1ccc(C(=O)NCC(=O)O)cc1`, for which the activity, negative = inhibition was 9.9% [at 25.6 µM]. Regarding `Nc1c2c(nc3ccccc13)CCCC2`, the AC50 entry is “inactive”. Consider `COc1cccc(Nc2ncc3nc(CCc4ccccc4)c(=O)n(C4CC4)c3n2)c1`, for which the AC50 result was “inactive”. Take `CCOC(=O)c1c(N2C(=O)Nc3cc(Cl)c(Cl)cc3N2O)sc2c1CCCCC2`: the AC50 is 3.55 µM (active). As to `COc1ccc(C(=O)CCN(C)C)c2ccccc12`, the concentration at half-maximal activity (AC50) was 3.98 µM (active). Regarding `CCCc1nnc(NC(=O)CCC(=O)NCc2ccccc2OC)s1`, the AC50 result is “inactive”. On to `CNC(=O)c1nnn(Cc2ccccc2)c1NC(=O)C(F)(F)F`, for which the AC50 was 12.6 µM (active). Regarding `CCCC1S/C(=N/N=C/c2ccc(OC)cc2)N(Cc2ccc(OC)cc2)C1=O` (configuration not stated), the concentration at half-maximal activity (AC50) was 15.8 µM (active). As to `CCOC(=O)c1oc2ccccc2c1NC(=O)c1ccc2c(c1)OCO2`, the AC50 result was “inactive”. `CN1CCC(=C2c3ccccc3CC(=O)c3sccc32)CC1`: the AC50 entry is “inactive”. On the same count and under the same terms, to `COC(=O)c1ccc(C(=O)OC)c(NC(=S)N2CCN(c3ccccc3)CC2)c1` belongs 6.31 µM (active). For `CCNc1ncc2nc(-c3ccc(Cl)cc3)c(=O)n(C3CC3)c2n1`, the AC50 entry is “inactive”. Still for that read-out and setting: to `CCOC(=O)C1CCCN(c2ncnc3c2cnn3-c2ccc(Cl)cc2)C1` (configuration not stated) belongs 7.08 µM (active); to `Cc1cc2cc(C=O)c(Cl)nc2cc1C`, “inactive”; to `CCn1c(O)c(/C=N/N=C2CCCC2)c2ccc(C3=NNC(=O)CC3)cc21`, “inactive”. On the same count and under the same terms, under `COCCn1c(=O)c(-c2ccccc2)nc2cnc(Oc3ccccc3)nc21` stands 10 µM (active); under `O=C(CCN1C(=O)c2ccccc2C1=O)NC(=S)Nc1cccc(Cl)c1`, 10 µM (active); under `Cn1c(-c2sccc2OCc2ccccc2)n[nH]c1=S`, 11.2 µM (active). Consider `CN(C)CN1C(=O)S/C(=C2/C(=O)N(CN(C)C)c3ccccc32)C1=O`, for which the activity, negative = inhibition is -9.33% [at 11.4 µM]. In the case of `Nc1nc(Nc2ccccc2)nc2c1ncn2[C@@H]1O[C@@H](CO)[C@H](O)[C@H]1O`, the AC50 is 0.794 µM (active). Still for that read-out and setting: to `O=C(O)Cn1c(-c2ccccc2)nc2ccccc21` belongs “inactive”; to `O=C(c1ccc(Cl)c(Cl)c1)c1cc(-c2ccccn2)c(N2CCOCC2)s1`, 5.01 µM (active); to `CCOC(=O)c1cc(-c2ccccc2)sc1NC(=O)C(C)(C)C`, “inactive”. `CC(=O)[C@@H]1[C@@H]2C(=O)N(C3CCCCC3)C(=O)[C@@H]2C2c3ccccc3C=CN21` (some centres not stated): the concentration at half-maximal activity (AC50) is 15.8 µM (active). On the same count and under the same terms, under `Cn1cccc1C(=O)N1CCC2(CC1)CN(c1ccccn1)C2` stands “inactive”; under `COCC(=O)N1CCC2(CCCN(Cc3ccccc3OC)C2)CC1`, “inactive”; under `O=C(O)/C=C/C(=O)Nc1ccc(F)cc1F`, “inactive”. Still for that read-out and setting: to `CCCc1c(OCCCOc2ccc(OCC(=O)O)cc2)ccc(CC=O)c1O` belongs “inactive”; to `Cc1ccc(NC(=S)Nc2ccc(Br)cc2)cc1`, “inactive”.

With `COc1ccc(-n2c(=O)c(CCc3ccccc3)nc3cnc(N(C)C)nc32)cc1`, the AC50 result was “inactive”. In the case of `OCCCNc1ncnc2[nH]ncc12`, the activity, negative = inhibition was -4.6% [at 11.4 µM]. In the case of `Cn1c(=O)c2[nH]c(SCc3ccccn3)nc2n(C)c1=S`, the half-maximal activity concentration (AC50) was 3.16 µM (active).

As for `CN(C)[C@@H]1C(=O)C(C(N)=O)=C(O)[C@]2(O)C(=O)C3=C(O)c4c(O)ccc(Cl)c4[C@H](O)[C@H]3C[C@@H]12`, the AC50 entry was “inactive”.

`CC[N+](CC)(CC(=O)Nc1c(C)cccc1C)Cc1ccccc1`: the AC50 entry was “inactive”. Regarding `NC(N)=NC(N)=Nc1ccccc1` (tested in a mixture with another compound), the activity, negative = inhibition is -12.4% [at 11.4 µM].

Take `C=C1c2cccc(O)c2C(O)=C2C(=O)[C@@]3(O)C(O)=C(C(N)=O)C(=O)[C@@H](N(C)C)[C@@H]3[C@@H](O)[C@H]12`: the activity, negative = inhibition is -17.4% [at 25.6 µM]. Still for that read-out and setting: under `c1ccc(C(CCN2CC3CCC(CC3)C2)c2ccccc2)cc1` stands 8.36% [at 11.4 µM]. For `COc1ccc(/C=C2\SC(=O)N(CCNC(=O)C3CC(=O)N(c4ccccc4)C3)C2=O)cc1` (configuration not stated), the AC50 is 7.94 µM (active).

Turning to `NC(=O)CNCCC(c1ccccc1)c1ccccc1`, the AC50 entry was “inactive”. Regarding `Cc1ccc(SC(C)C(=O)NCc2cccnc2)cc1` (configuration not stated), the AC50 is 8.91 µM (active).

With `O=C(Cn1cnc2ccccc2c1=O)NCCC(=O)Nc1ccc2c(c1)OCCO2`, the AC50 was 6.31 µM (active).

Take `c1ccc(CNc2ccnc(-c3ccoc3)n2)cc1`: the activity, negative = inhibition is -18.3% [at 2.29 µM]. In the case of `CCCCC#Cc1ccccc1CC(=O)Nc1ccccc1`, the half-maximal activity concentration (AC50) is 2.51 µM (active). Consider `O=C(O)c1ccc(NS(=O)(=O)Cc2ccccc2)cc1`, for which the activity, negative = inhibition is -7.98% [at 11.4 µM].

In the case of `COc1ccc(C(=O)CN2C(=O)NC(C)(c3ccccc3)C2=O)cc1OC` (configuration not stated), the AC50 is 3.55 µM (active). In the case of `O=C(O)CNCCc1ccccc1`, the activity, negative = inhibition was 12.3% [at 11.4 µM].

With `Cc1ccc(C)c(-c2nn(-c3cc(N4CCN(CCO)CC4)ccc3[N+](=O)[O-])c(=O)c3ccccc23)c1`, the AC50 was 12.6 µM (active).

For `CCC(Sc1nc2cc3c(cc2c(=O)n1Cc1ccco1)OCO3)C(=O)Nc1cccc(OC)c1` (configuration not stated), the AC50 is 2 µM (active). Still for that read-out and setting: to `Cc1ccccc1CS(=O)(=O)Cc1ccc(C(=O)NCc2cccnc2)o1` belongs 5.01 µM (active). As to `COc1cc(C)cc(OC)c1/C=C\C(=O)O`, the activity, negative = inhibition was -15.8% [at 11.4 µM].

As for `COc1ccc(OCc2nnc(SCC(=O)O)n2N)cc1`, the AC50 result was “inactive”. With `Cc1cccc(C(=O)NNC(=O)C(=O)NC(C)(C)C)c1`, the AC50 entry is “inactive”. Take `COc1ccc(/C=C(/C#N)C(=O)Nc2cc(C)ccc2C)cc1C(=O)O`: the AC50 result is “inactive”. Take `O=C(O)[C@H]1C[C@@H](CP(=O)(O)O)CCN1`: the AC50 result is “inactive”. Still for that read-out and setting: to `Cc1c(Br)c([N+](=O)[O-])nn1CC(=O)NCc1ccccn1` belongs “inactive”.

As to `COc1ccc(CNc2ccnc(-c3ccc(C(=O)N(C)C)cc3)n2)c(OC)c1`, the activity, negative = inhibition is -2.88% [at 2.29 µM]. Turning to `O=C(c1ccco1)N1CCN(c2cc(=O)n(C3CCCCC3)c(=O)[nH]2)CC1`, the AC50 result was “inactive”.

As to `CCNS(=O)(=O)c1ccc(NC(=O)c2cc(C(F)(F)F)nn2C)cc1`, the AC50 result was “inactive”. In the case of `O=C(O)c1ccccc1C(=O)Nc1nccs1`, the AC50 result was “inactive”. As to `CC(=O)c1c(O)c(C)c(-c2ccccc2)n(-c2ccccc2)c1=O`, the concentration at half-maximal activity (AC50) was 14.1 µM (active).

With `Cc1ccc2c(c1)N(CC(=O)NC1CCCc3ccccc31)C(=O)CO2` (configuration not stated), the AC50 entry was “inactive”. Same read-out and setting: to `N#Cc1c(-c2ccccc2)ccnc1Oc1ccccc1` belongs 7.08 µM (active).

Regarding `CCOC(=O)c1cnc2c(cnn2CC)c1NN=C(C)C`, the AC50 entry was “inactive”. The same measure, in the same setting: to `Cc1ccc(SCc2ccc(C(=O)NCc3ccncc3)cc2)cc1` belongs 0.0126 µM (active). On the same count and under the same terms, under `Cn1ncc2c(Nc3cccc(C(=O)O)c3)ncnc21` stands “inactive”.

These data come from PubChem BioAssay AID1851 (National Center for Advancing Translational Sciences (NCATS), 2009).
